Data from PubChem BioAssay.
Several values for one entry are separate records, joined by “and”; a condition that tells them apart may be missing. Equal values may be shown once. Activity calls are given as the source filed them.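 Rule for the calls, unless noted: active = inhibition at or above 50% relative to wild type and mutant plate controls; inactive = inhibition below 50%.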

Columns and labels:
[1] = inhibitors of mutant huntingtin aggregation, primary screen, imaging, exon1htt(103Q)mCFP cells, high-content imaging (AID 483;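 active = visual image review flags a hit and inhibition of aggregation exceeds 20%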;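 note: compound exposure lasted 3 days before fixation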;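 for nuclei count: percent of the per-plate median nuclei count of sample wells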); details: exon1htt(103Q)mCFP cell line, aggregate imaging, at 2 µM; inhibition of aggregation: stronger effect = higher value; nuclei count: measured here: cell count, toxicity
[2] = inhibitors of E-selectin induction by TNFa, primary screen, imaging, HUVEC, immunofluorescence, MLSMR starter and 10KST1 sets (AID 487;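 active = visually confirmed hit in the image check and inhibition above 20%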;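 for inhibition: signal is fraction of cell area covered by stained E-selectin grains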;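 for nuclei count: 100% = median nuclei count of all wells on the same plate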); details: HUVEC TNFalpha-induced E-selectin immunofluorescence imaging, at 2 µM; inhibition: stronger effect = higher value; nuclei count: measured here: cell number, toxicity
[3] = DUSP6 inhibitors restoring Erk phosphorylation by chemical complementation, primary imaging in DUSP6-transfected HeLa (AID 609;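 active = compounds giving at least 50% inhibition in the cell-based MKP-3 phosphatase rescue imaging test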;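 for inhibition: phospho-Erk level distribution per well compared with pooled transfected vehicle control wells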); details: HeLa MKP-3 transfected, phospho-Erk imaging KS statistic, at 10 µM
[4] = target: Dual specificity protein phosphatase 6 (Homo sapiens) (UniProt Q16828); assay: as above; details: HeLa MKP-3 transfected, phospho-Erk imaging KS statistic, at 10 µM, stronger effect = higher value
Chain of Dual specificity protein phosphatase 6 (Homo sapiens) (Q16828 whole entry, looked up): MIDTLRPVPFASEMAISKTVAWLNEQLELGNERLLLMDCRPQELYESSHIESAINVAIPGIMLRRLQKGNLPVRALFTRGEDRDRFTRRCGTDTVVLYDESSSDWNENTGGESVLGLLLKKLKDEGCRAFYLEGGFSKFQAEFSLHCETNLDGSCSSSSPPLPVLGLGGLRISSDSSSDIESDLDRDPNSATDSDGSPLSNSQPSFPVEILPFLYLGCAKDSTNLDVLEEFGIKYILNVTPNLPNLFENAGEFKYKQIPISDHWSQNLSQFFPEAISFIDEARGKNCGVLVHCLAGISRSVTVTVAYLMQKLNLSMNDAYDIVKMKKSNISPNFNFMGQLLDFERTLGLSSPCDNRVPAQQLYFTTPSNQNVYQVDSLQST

[5] = target: Voltage-gated potassium channel subunit beta-2 (Rattus norvegicus) (UniProt P62483); assay: KvBeta enzyme negative modulators, primary screen, biochemical, NADPH fluorescence (AID 622;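 active = fluorescence slope higher than the sample average by over 3 SD, cut at about -0.22 in these data, passing the limit was not always enough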;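 note: slope of raw intensity against log time taken from 70 to 1610 s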); details: recombinant KvBeta, 4-cyanobenzaldehyde reduction, at 10 µM, stronger effect = higher value
Chain of Voltage-gated potassium channel subunit beta-2 (Rattus norvegicus) (P62483 whole entry, looked up): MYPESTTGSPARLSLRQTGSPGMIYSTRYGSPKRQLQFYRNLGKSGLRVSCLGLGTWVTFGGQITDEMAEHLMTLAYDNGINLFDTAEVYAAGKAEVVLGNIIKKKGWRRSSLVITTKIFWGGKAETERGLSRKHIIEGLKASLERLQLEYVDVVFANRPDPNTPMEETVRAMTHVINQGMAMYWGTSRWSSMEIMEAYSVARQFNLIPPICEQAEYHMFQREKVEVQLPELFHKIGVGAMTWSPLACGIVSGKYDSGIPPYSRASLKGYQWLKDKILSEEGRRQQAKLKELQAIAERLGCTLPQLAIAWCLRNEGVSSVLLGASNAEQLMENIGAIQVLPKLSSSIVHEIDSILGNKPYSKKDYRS

[6] = target: Voltage-gated potassium channel subunit beta-2 (Rattus norvegicus) (UniProt P62483); assay: KvBeta positive modulators, primary screen, biochemical, NADPH fluorescence (AID 623;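 active = NADPH fluorescence slope more negative than the mean of all samples by about 3 SD, 99.7% confidence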;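 note: fluorescence intensity change per second fitted from 20 to 320 s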); details: Recombinant KvBeta, NADPH fluorescence decrease slope, 10 min; at 10 µM; stronger effect = lower value
[7] = target: Alpha-2C adrenergic receptor (Homo sapiens) (UniProt P18825); assay: modulators of alpha2C/GIRK thallium flux, primary screen, cell-based, HEK293 alpha2C/GIRK1/2 (AID 624;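 active = fluorescence slope after compound addition differing from the mean of all screened samples at 99.7% confidence, in either direction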;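 note: slope of fluorescence ratio to pre-addition baseline per second over 15 to 24 s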); details: thallium flux BTC fluorescence, at 10 µM, actives lie on both sides
Chain of Alpha-2C adrenergic receptor (Homo sapiens) (P18825 whole entry, looked up): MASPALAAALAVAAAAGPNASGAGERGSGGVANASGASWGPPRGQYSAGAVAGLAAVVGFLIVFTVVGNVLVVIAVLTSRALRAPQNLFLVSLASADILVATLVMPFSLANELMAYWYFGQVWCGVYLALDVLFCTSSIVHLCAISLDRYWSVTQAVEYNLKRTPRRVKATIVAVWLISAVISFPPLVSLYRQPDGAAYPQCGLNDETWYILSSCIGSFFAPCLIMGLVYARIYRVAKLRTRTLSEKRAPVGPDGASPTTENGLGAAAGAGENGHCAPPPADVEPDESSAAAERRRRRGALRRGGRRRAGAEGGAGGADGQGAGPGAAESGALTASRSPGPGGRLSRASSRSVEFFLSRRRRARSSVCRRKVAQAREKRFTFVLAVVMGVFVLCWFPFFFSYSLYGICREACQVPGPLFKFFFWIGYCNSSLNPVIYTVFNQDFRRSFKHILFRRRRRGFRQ

[8] = inhibitors of larval lipid processing in zebrafish, primary screen, whole organism, PED6 fluorescence, gall bladder and intestine (AID 686;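 active = a full or partial loss of lipid-probe fluorescence in the fish gall bladder, intestine or both, judged by eye; inactive = no fluorescence loss, or compound toxic to the fish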;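 note: larvae 5 to 7 days old with five fish per well; signal comes from phospholipase A2 cleavage of quenched PED6 carried via bile; overnight exposure to compound and PED6 before scoring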); details: Zebrafish larvae PED6 lipid processing, fluorescence scoring
[9] = inhibitors of Chlamydomonas gravitaxis, primary screen, whole organism, Chlamydomonas reinhardtii, WT vs cilia-less mutant, absorbance, 96-well (AID 463189); details: OD600 absorbance, 2 days, at 10 µM, stronger effect = higher value;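 note: 0% = wild type cc124 cells in DMSO and 100% = ciliumless bld1 mutant cells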
[10] = inhibitors of Sendai virus-induced IRF3 signaling, primary screen, TLR/RLR signaling modifier project, cell-based, Sendai virus stimulus, luciferase, 10K MLSCN set (AID 602276;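 active = inhibition at or above 50% at 10 µM; inactive = inhibition below 50%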;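 note: firefly luciferase from ISG56 promoter only with Renilla not read in this screen; 0% = Sendai virus plus DMSO and 100% = medium plus DMSO without virus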); details: HEK293 RL24 IRF3 luciferase reporter, at 10 µM, stronger effect = higher value
[11] = inhibitors of poly I:C-induced TLR3 signaling, primary screen, cell-based, poly I:C stimulus, luciferase, 10K MLSCN set (AID 602277;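 active = inhibition of the reporter signal at or above 50%; inactive = inhibition below 50%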); details: HEK293-TLR3 RL24 IRF3 luciferase reporter, at 10 µM, stronger effect = higher value
[12] = target: Muscarinic acetylcholine receptor M4 (Homo sapiens) (UniProt P08173); assay: compounds altering M4/GIRK thallium flux, either direction, primary screen, M4 allosteric agonist project, cell-based, HEK293 M4/GIRK, BTC-AM (AID 625;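 active = fluorescence slope after compound addition differing from the mean of all tested samples at 99.7% confidence, mostly higher but some lower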;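 note: thallium influx through GIRK channels coupled to M4 in HEK293 cells with BTC-AM dye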); details: at 10 µM, actives lie on both sides
Chain of Muscarinic acetylcholine receptor M4 (Homo sapiens) (P08173 whole entry, looked up): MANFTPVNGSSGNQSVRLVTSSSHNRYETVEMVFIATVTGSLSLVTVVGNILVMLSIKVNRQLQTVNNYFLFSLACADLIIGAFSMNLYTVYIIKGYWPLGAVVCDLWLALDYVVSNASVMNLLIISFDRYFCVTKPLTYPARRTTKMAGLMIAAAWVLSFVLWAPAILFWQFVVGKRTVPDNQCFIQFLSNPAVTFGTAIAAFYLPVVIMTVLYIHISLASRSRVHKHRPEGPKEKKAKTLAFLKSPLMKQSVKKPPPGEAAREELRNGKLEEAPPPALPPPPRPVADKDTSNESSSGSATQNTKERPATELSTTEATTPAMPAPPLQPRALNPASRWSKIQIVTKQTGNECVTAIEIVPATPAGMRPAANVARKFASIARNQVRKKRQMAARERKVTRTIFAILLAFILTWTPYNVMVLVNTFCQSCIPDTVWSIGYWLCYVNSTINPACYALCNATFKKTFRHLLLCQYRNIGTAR

[13] = measured here: cell density z-score
[14] = measured here: nuclear c-Myc green intensity z-score
[15] = measured here: nuclear pErk red intensity z-score, stronger effect = higher value

Question: What does the source list for c1ccc2c(c1)OCC(C1=NCCN1)O2 (stereo not drawn)?
Answer: inhibition of aggregation [1]: 2.2% (inactive); nuclei count [1]: 109%; inhibition [2]: -66.1% (inactive); nuclei count [2]: 128%; z-score [3, 13]: 0.816; z-score [3, 14]: -0.0814; z-score [3, 15]: 0.589; inhibition [4]: 27.9% (inactive); fluorescence slope [5]: 0.111 (active); NADPH fluorescence slope [6]: -0.000173 (inactive); slope [7]: 0.0054 (inactive); outcome [8]: inactive; inhibition [9]: -4.66% (inactive) and 22.4% (inactive); inhibition [10]: -8.86% (inactive); inhibition [11]: 10.1% (inactive)

Question: Which inhibition [9] does the source give for CC1OC1P(=O)(O)O (stereo not drawn) here?
Answer: The inhibition was 0.291% (inactive).

Question: With CC(C)(C)c1o[nH]c(=O)c1CC(N)C(=O)O (stereo not drawn) as the compound, how does the inhibition [9] read?
Answer: Its inhibition is 0.571% (inactive).

Question: Which results are given for C[N+]1(C)[C@@H]2CC[C@H]1CC(OC(=O)C(CO)c1ccccc1)C2 (stereo partly drawn)?
Answer: inhibition of aggregation [1]: -2.8% (inactive); nuclei count [1]: 112%; inhibition [2]: -82.3% (inactive) and -114% (inactive); nuclei count [2]: 123% and 124%; z-score [3, 13]: -1.12 and 0.779; z-score [3, 14]: 0.388 and 0.223; z-score [3, 15]: -0.779 and -1.81; inhibition [4]: 1.48% (inactive) and 15.3% (inactive); fluorescence slope [5]: -0.509 (inactive) and -0.518 (inactive); NADPH fluorescence slope [6]: -2.9e-05 (inactive) and -4.5e-05 (inactive); slope [7]: 0.005 (inactive) and 0.00423 (inactive); outcome [8]: inactive; inhibition [9]: 30.8% (inactive) and -7.87% (inactive); inhibition [10]: 13.4% (inactive) and 12.2% (inactive); inhibition [11]: 35.7% (inactive) and 30.4% (inactive)

Question: With CP(=O)(O)C1=CCNCC1 as the compound, how does the inhibition [9] read?
Answer: Its inhibition is 10% (inactive).

Question: For COc1ccc2c(c1)[C@@]13CCCC[C@H]1[C@@H](C2)NCC3, which inhibition [9] is on record?
Answer: The inhibition was 4.9% (inactive).

Question: With O=P(c1ccccc1)(c1ccccc1)N1CCCCC1 as the compound, how does the inhibition [2] read?
Answer: The inhibition was -13.6% (inactive).

Question: What about the nuclei count [2] of the same compound?
Answer: Its nuclei count is 99.1%.

Question: And the z-score [3, 13]?
Answer: Its z-score is -0.682.

Question: And the z-score [3, 14]?
Answer: Its z-score is -0.604.

Question: And the z-score [3, 15]?
Answer: The z-score was -1.11.

Question: And the inhibition [4]?
Answer: Its inhibition is 18.9% (inactive).

Question: What about the fluorescence slope [5] of the same compound?
Answer: The fluorescence slope was -0.396 (inactive).

Question: What about the NADPH fluorescence slope [6] of the same compound?
Answer: Its NADPH fluorescence slope is 1.4e-05 (inactive).

Question: And the fluorescence slope [12]?
Answer: The fluorescence slope was 0.00417 (inactive).

Question: What about the outcome [8] of the same compound?
Answer: Its outcome is “inactive”.

Question: And the inhibition [9]?
Answer: Its inhibition is -7.33% (inactive).

Question: Which inhibition [9] does the source give for Cc1ccc(S(=O)(=O)N[C@@H](CCCCN)C(=O)CCl)cc1 here?
Answer: The inhibition was 5.31% (inactive).

Question: Which inhibition of aggregation [1] does the source give for O=C(COc1ccc2ccccc2c1)N1CCN(C2CCN(Cc3ccccc3)CC2)CC1 here?
Answer: The inhibition of aggregation was 2.5% (inactive).

Question: And the nuclei count [1]?
Answer: Its nuclei count is 75.6%.

Question: What about the inhibition [2] of the same compound?
Answer: The inhibition was -123% (inactive).

Question: What about the nuclei count [2] of the same compound?
Answer: The nuclei count was 138%.

Question: What about the z-score [3, 13] of the same compound?
Answer: Its z-score is 0.592.

Question: What about the z-score [3, 14] of the same compound?
Answer: Its z-score is -1.17.

Question: And the z-score [3, 15]?
Answer: Its z-score is 0.865.

Question: And the inhibition [4]?
Answer: The inhibition was 1.04% (inactive).

Question: What about the fluorescence slope [5] of the same compound?
Answer: The fluorescence slope was -0.309 (inactive).

Question: And the NADPH fluorescence slope [6]?
Answer: The NADPH fluorescence slope was 1.5e-05 (inactive).

Question: And the slope [7]?
Answer: Its slope is 0.00353 (inactive).

Question: What about the outcome [8] of the same compound?
Answer: Its outcome is “inactive”.

Question: And the inhibition [9]?
Answer: The inhibition was 64.5% (active).

Question: And the inhibition [10]?
Answer: Its inhibition is 8.43% (inactive).

Question: What about the inhibition [11] of the same compound?
Answer: Its inhibition is -13.3% (inactive).

Question: Which inhibition [2] does the source give for O=C1CC[C@@]2(O)[C@H]3Cc4ccc(O)c5c4[C@@]2(CCN3CC2CC2)[C@H]1O5 here?
Answer: Its inhibition is -64.2% (inactive).

Question: And the nuclei count [2]?
Answer: Its nuclei count is 120%.

Question: And the z-score [3, 13]?
Answer: The z-score was 1.03.

Question: What about the z-score [3, 14] of the same compound?
Answer: Its z-score is 0.419.

Question: And the z-score [3, 15]?
Answer: Its z-score is 0.423.

Question: And the inhibition [4]?
Answer: The inhibition was 11.3% (inactive).

Question: What about the fluorescence slope [5] of the same compound?
Answer: Its fluorescence slope is -0.463 (inactive).

Question: And the NADPH fluorescence slope [6]?
Answer: The NADPH fluorescence slope was -9.1e-06 (inactive).

Question: What about the slope [7] of the same compound?
Answer: The slope was 0.0048 (inactive).

Question: And the outcome [8]?
Answer: Its outcome is “inactive”.

Question: What about the inhibition [9] of the same compound?
Answer: Its inhibition is 17.1% (inactive).

Question: What about the inhibition [10] of the same compound?
Answer: The inhibition was 10.3% (inactive).

Question: What about the inhibition [11] of the same compound?
Answer: The inhibition was 48.8% (inactive).

Question: For NC(=O)CN1CCCC1=O, which inhibition [9] is on record?
Answer: Its inhibition is -12.5% (inactive).

Question: With S=C(NC1CCCCC1)N1CCC(c2cnc[nH]2)CC1 as the compound, how does the inhibition [9] read?
Answer: The inhibition was 12.6% (inactive).

Question: For Cc1cccc(C)c1NC1=NCCCS1, which inhibition [9] is on record?
Answer: Its inhibition is 6.94% (inactive).

Question: Which inhibition [9] does the source give for CN1C2CCC1CC(OC(c1ccccc1)c1ccccc1N)C2 (stereo not drawn) here?
Answer: Its inhibition is -4.19% (inactive).

Question: For CCn1cc(C(=O)O)c(=O)c2ccc(C)nc21, which inhibition [9] is on record?
Answer: Its inhibition is -5.13% (inactive) and 33.3% (inactive).

Question: With COC(=O)N1CCN(C(=O)Cc2ccc(Cl)c(Cl)c2)C(CN2CCCC2)C1 (stereo not drawn) as the compound, how does the inhibition [9] read?
Answer: The inhibition was -0.837% (inactive).

Question: What does the source list for Cn1c(O)c(C(=O)c2ccccc2Cl)c(=O)n(C)c1=O?
Answer: inhibition [2]: 35.3% (inactive); nuclei count [2]: 79.3%; z-score [3, 13]: -0.324; z-score [3, 14]: 0.445; z-score [3, 15]: 0.96; inhibition [4]: 5.57% (inactive); fluorescence slope [5]: -0.47 (inactive); NADPH fluorescence slope [6]: -3.4e-05 (inactive); fluorescence slope [12]: 0.00543 (inactive); outcome [8]: inactive; inhibition [9]: 9.5% (inactive)

Question: For COc1cc(C[C@@H](C)N)c(OC)cc1I, which inhibition [9] is on record?
Answer: Its inhibition is -7.2% (inactive).

Question: For Ic1ccccc1CNC1C2CCN(CC2)C1C(c1ccccc1)c1ccccc1 (stereo not drawn), which inhibition [9] is on record?
Answer: The inhibition was 75.8% (active).

Question: With O=C(O)Cc1cnc[nH]1 as the compound, how does the inhibition [9] read?
Answer: Its inhibition is 2.27% (inactive).

Question: Which inhibition [9] does the source give for CC[N+](CC)(CC)CC here?
Answer: The inhibition was 6.89% (inactive).

Question: For c1ccc2sc(C3(N4CCCCC4)CCCCC3)cc2c1, which inhibition [9] is on record?
Answer: Its inhibition is -0.941% (inactive).

Question: With c1ccc(CCCN2CCN(CCOC(c3ccccc3)c3ccccc3)CC2)cc1 as the compound, how does the inhibition [9] read?
Answer: The inhibition was 20% (inactive).

Question: What does the source list for COc1ccc(Cc2nccc3cc(OC)c(OC)cc23)cc1OC?
Answer: inhibition of aggregation [1]: -8.7% (inactive); nuclei count [1]: 110%; inhibition [2]: -204% (inactive); nuclei count [2]: 140%; z-score [3, 13]: 1.76; z-score [3, 14]: -0.33; z-score [3, 15]: -0.255; inhibition [4]: 9.37% (inactive); fluorescence slope [5]: -0.442 (inactive); NADPH fluorescence slope [6]: -7e-05 (inactive); slope [7]: 0.00447 (inactive); outcome [8]: inactive; toxic; inhibition [9]: -20% (inactive) and 8.29% (inactive); inhibition [10]: -5.8% (inactive); inhibition [11]: -3.94% (inactive)

Question: Which inhibition [9] does the source give for CCC1(c2ccc(N)cc2)CCC(=O)NC1=O (stereo not drawn) here?
Answer: Its inhibition is -0.133% (inactive).
